M1 antag: human M1 muscarinic receptor antagonists, primary screen, CHO-K1 cells, Fluo-8 calcium fluorescence, 1536-well. Muscarinic acetylcholine receptor M1 (Homo sapiens), P11229. CHO-K1 hM1, ACh EC80 antagonist. inhibition, % at 3 µM. 360,000 compounds, 1.3% hits. AID 588852, 2011;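 active = percent inhibition above its own plate's cutoff, namely the mean of that plate's compound wells plus 3 SD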;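 also: peak over basal fluorescence ratio during 140 s after agonist addition; 0% = ACh EC80 plus DMSO and 100% = DMSO alone without agonist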
Target sequence (P11229 whole entry, looked up): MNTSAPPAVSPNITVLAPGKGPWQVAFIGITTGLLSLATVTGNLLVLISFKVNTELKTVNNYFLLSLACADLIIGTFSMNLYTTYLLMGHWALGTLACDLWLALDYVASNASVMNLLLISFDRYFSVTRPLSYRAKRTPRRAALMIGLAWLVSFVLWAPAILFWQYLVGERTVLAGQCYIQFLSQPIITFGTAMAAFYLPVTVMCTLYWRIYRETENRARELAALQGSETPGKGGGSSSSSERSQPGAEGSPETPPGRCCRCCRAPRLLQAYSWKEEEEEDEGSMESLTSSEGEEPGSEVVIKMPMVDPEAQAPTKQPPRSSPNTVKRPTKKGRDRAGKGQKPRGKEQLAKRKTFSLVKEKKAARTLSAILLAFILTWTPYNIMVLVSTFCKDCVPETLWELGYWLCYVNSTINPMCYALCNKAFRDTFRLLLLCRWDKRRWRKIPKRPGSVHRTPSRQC
CHO-K1 Ca antag: M1 antagonist counterscreen hit in parental CHO-K1 cells. 360,000 compounds, 0.6% hits. inhibition, % at 3 µM. ATP-induced calcium, Fluo-8 fluorescence;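 active = inhibition above a per-plate cutoff, the plate's mean sample inhibition plus 3 SD, cut at about 24% in these data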;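 also: 0% = DMSO plus EC80 ATP and 100% = DMSO alone without ATP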
M1 PAM parental: nonselective calcium activators in parental CHO-K1 cells, primary screen, counter-screen for M1 PAM project, cell-based, Fluo-8 calcium fluorescence, full deck, 1536-well. ATP EC20; 0% at ATP EC20, 100% at ATP max. activation, % at 3 µM. 360,000 compounds, 0.02% hits. AID 602247, 2012;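 active = activation above the run cutoff, the mean activation of all test compounds plus 3 SD, cut at about 40% in these data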;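 also: peak over basal fluorescence ratio in a 140 s read after ATP addition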
CHRM1 PAM: human M1 muscarinic receptor positive allosteric modulators, primary screen, CHO-K1 cells, Fluo-8 calcium fluorescence, 1536-well; CHO-K1 hM1, ACh EC20; 0% = ACh EC20, 100% = maximal ACh; activation, % at 3 µM; 360,000 compounds, 0.088% hits; in the data active = activation above about 19%, passing the limit was not always enough
M1 ag parental: counter-screen for M1 agonists: effect in parental CHO-K1 cells; Fluo-8 calcium fluorescence; scaled to maximal ATP response, vehicle zero; 360,000 compounds, 0.48% hits; AID 602248, 2012; activation, % at 3 µM; in the data active = activation above about 15%;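 also: untransfected CHO-K1 host cells lacking M1 receptor as counterscreen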
CHRM1 agonist: human M1 muscarinic receptor agonists, primary screen, Fluo-8 calcium fluorescence, CHO-K1 cells, HTS; Muscarinic acetylcholine receptor M1 (Homo sapiens), P11229; CHO-K1 hM1, agonist mode; 0% DMSO, 100% acetylcholine EC100; activation, % at 3 µM; 360,000 compounds, 0.33% hits; AID 588814, 2011;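 active = activation above the run's mean compound activation plus 3 SD, cut at about 16% in these data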;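 also: peak over basal fluorescence ratio within a 140 s kinetic read after compound addition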
An asterisk follows results filed as active. Shown are actives, neighbours in structure and some others; about 2.4% of the full set was active somewhere.

SMILES	M1 antag	CHO-K1 Ca antag	M1 PAM parental	CHRM1 PAM	M1 ag parental	CHRM1 agonist
Cc1nn(-c2ccccc2)c2sc(-c3n[nH]c(=S)o3)cc12	3	25*	-7	8	-1	-3
CC[n+]1c(-c2ccccc2)csc1Nc1c(C)n(C)n(-c2ccccc2)c1=O	51*	-5	17	-26	2	-9
Cc1cc(NC(=O)CCC(=O)N(CC(=O)NC2CCCC2)c2ccc(Cl)c(Cl)c2)no1	8	14	-7	-1	0	-4
CC1(C(=O)NS(=O)(=O)c2cccc(F)c2)CCN1C(=O)c1cccc(F)c1 (stereo not drawn)	-9	-13	13	6	1	-2
CC(C)C(C(=O)Nc1nccs1)c1ccc(Cl)cc1 (stereo not drawn)	6	-19	26	-13	2	-8
CCn1cc(/C=N/NS(=O)(=O)c2ccc(OC)cc2)c(C)n1	-34	15	-8	14	1	21*
CCc1nnc(SCC(=O)Nc2ccc3ccccc3c2)n1N	-2	-8	5	10	0	-4
CCc1ccc(C(O)(CNCc2ccccc2)c2ccccc2)cc1 (stereo not drawn)	-17	3	-3	11	9	0
C=Cc1cnc([N+](=O)[O-])n1C	-5	4	8	4	5	1
CC(C)Nc1nnc(SCC(=O)Nc2ccc3c(c2)C(=O)c2ccccc2C3=O)s1	31*	3	3	-17	6	-2
COCc1c(C(=O)OCC(=O)N2CCCC2=O)oc2ccccc12	-18	0	8	19	0	-2
O=C(Cn1cnc2c(NCc3ccccc3)ncnc21)NCc1ccccc1	-16	0	7	10	1	1
CCOC(=O)c1c(C)n(C)c2cc(Br)c(C)cc12	-5	-11	0	5	0	2
COc1ccc(S(=O)(=O)N2CCC(C(=O)N[C@@H](C)C(=O)NCc3ccncc3)CC2)cc1	-9	-11	12	19	0	1
CCOC(=O)c1cnn(-c2ccccc2)c1-n1cccc1C(=O)C(=O)Nc1ccc(OC)cc1	-37	-7	-6	19*	0	-1
CCOC(=O)N1CCN(c2ccc(S(=O)(=O)N3CCC(C)CC3)cc2[N+](=O)[O-])CC1	-7	-15	4	8	3	2
O=C(C1CCN(c2nnc(N3CCCC3=O)s2)CC1)N1CCN(c2cccc(C(F)(F)F)c2)CC1	77*	3	0	-24	7	-2
CC(C)[C@H](CN1CCC[C@H]1CN1C(N)=NC[C@@H]1Cc1ccccc1)N1C[C@@H](Cc2ccccc2)N(CCc2ccc(Cl)c(Cl)c2)C1=N	14	-6	-1	-10	0	-11
Cc1ccc2nc(SCC(=O)Nc3cccc(F)c3)nc(=O)n2c1	7	-6	-19	-3	6	0
Cc1c(Br)c([N+](=O)[O-])nn1C(C)C(=O)NCc1ccco1 (stereo not drawn)	3	-2	5	6	0	-8
CCN(CC)S(=O)(=O)c1ccc(O)c(NC(=O)c2cc(-c3cc(OC)c(OC)c(OC)c3)nc3ccccc23)c1	29*	-6	-3	-16	2	-2
COc1ccc(/C=C/C2=CC(C)(C)NC(=S)N2)cc1OC	6	26*	-15	12	0	2
Cc1ccc(/C=C/C(=O)Nc2sc3c(c2C#N)CCCC3)o1	-4	38*	-17	14	-1	0
N#C/C(=N\Nc1ccc(Cl)cc1)C(N)=S	13	25*	-22	-3	11	7
Cc1ccc(OC(C)C(=O)Nc2ccc(S(=O)(=O)N3CCOCC3)cc2)cc1 (stereo not drawn)	1	-10	26	5	11	22*
SMILES	M1 antag	CHO-K1 Ca antag	M1 PAM parental	CHRM1 PAM	M1 ag parental	CHRM1 agonist
COc1ccc(OC)c(CNc2ncc(-c3cccc([N+](=O)[O-])c3)n2C)c1	45*	-8	12	-29	1	-9
O=C(CCNC(=O)C1CCN(S(=O)(=O)c2ccc(F)cc2)CC1)Nc1nccs1	-2	4	4	4	1	1
CN(C)c1ccc(/C=C/C(=O)c2ccc(O)cc2)cc1	30	25*	-7	-18	53*	53*
COc1ccc(NC(=O)COc2ccccc2Cc2ccccc2)cc1S(N)(=O)=O	37*	48*	-2	-17	18*	6
O=C(c1cc(COc2cccc3cnccc23)on1)N1CCCC(CCCO)C1 (stereo not drawn)	48*	22	-28	-15	22*	4
N#Cc1ccccc1S(=O)(=O)N1CCN(C(=O)[C@@H]2CCCN2C(=O)c2cccs2)CC1	33*	8	-10	-10	0	-4
Cc1cccc(OCC(=O)OCC(=O)Nc2sccc2C(N)=O)c1	24	8	-17	-13	20*	4
Cc1ccc2nc(SCc3nc4c(cnn4-c4ccccc4)c(=O)[nH]3)[nH]c2c1	26	27*	0	-6	11	12
CCOC(=O)C1CCCN(c2ncnc3c2oc2ccccc23)C1 (stereo not drawn)	21	24*	-8	-11	4	0
COc1ccc(C(=O)Nc2ccc(Cl)c(S(=O)(=O)N3CCOCC3)c2)cc1	8	-6	2	-15	17*	6
O=C(CN1CCc2ccccc21)NC(=O)NCc1ccccc1	0	-4	7	-2	0	-5
O=C(Oc1cccc(Nc2ncnc3ccccc23)c1)c1ccccc1Cl	25*	25*	1	-15	8	3
CC[N+](CC)(CC#Cc1ccccc1)CC#Cc1ccccc1	42*	-11	8	-20	0	-7
COc1ccc(Cl)cc1NC(=O)CN(C)C(=O)c1cc2c(s1)CCCC2	-13	0	-8	9	2	1
COc1cc(C(=O)NCC(c2cccs2)N2CCOCC2)ccc1OCc1ccc(Cl)cc1 (stereo not drawn)	14	7	-7	-10	7	-2
CCOC(=O)c1c(-c2cccc([N+](=O)[O-])c2)cn2ccccc12	16	-7	15	-8	1	-6
S=c1nc(NCc2cccc(Cl)c2)c2ccccc2[nH]1	-12	-12	9	5	5	-2
O=S(=O)(Nc1nc2ccccc2nc1Nc1ccc2c(c1)OCO2)c1ccc(F)cc1	-1	-7	15	4	0	-4
CCCCN1C[C@H](c2ccccc2)[C@@H](CC(=O)NC)C1=O	-17	34*	-9	5	0	1
CCC1(c2ccccc2)NC(=O)N(CC(=O)Nc2ccccc2N2CCCCC2)C1=O (stereo not drawn)	8	12	8	0	38*	37*
O=C(CN1CCOCC1)Nc1ccc(NC(=O)c2ccccc2F)cc1	-9	-15	15	14	3	-2
